Measurements as given in PubChem BioAssay (Tox21).
Values joined by “and” are separate entries in the source; they are usually repeats but may differ in a detail not shown here. Equal entries are not always repeated. Records with an inconclusive call do not appear. Entries that show only a call come without a potency. Some structures have more than one record in an assay (separate samples or runs), and their calls can disagree. Active and inactive are the calls of the source. Calls come from the whole dose curve; as a rule, active = well fitted inhibition curve with a large enough effect in the repeat runs; inconclusive = weak or mixed curves; inactive = no such curve, though single readings can be large or run the other way.

These molecules were tested against Cytochrome P450 2D6 (Homo sapiens) (UniProt P10635) (assay: Cytochrome P450 Family 2 Subfamily D Member 6 (CYP2D6) small molecule antagonists: luciferase reporter qHTS assay (AID 1671196; note: nearly all actives have a fitted effect of over 50% in size)). Conditions: P450-Glo CYP2D6 enzyme assay, luciferin luminescence, 1 h; series mostly up to 115 µM.
Description: U.S. Tox21 Program National Center for Advancing Translational Sciences [NCATS] U.S. Environmental Protection Agency [EPA] National Institutes of Environmental Health Sciences [NIEHS] National Toxicology Program [NTP] U.S. Food and Drug Administration [FDA] Tox21 Assay Overview: Cytochrome P450 (CYP) enzymes are membrane-bound hemeproteins that play a key role in metabolism of drugs and xenobiotics. Evaluation of the effect of chemicals on CYP isozymes is useful to minimize the adverse drug reactions and toxicities in drug development process. Tox21 chemicals were tested for their effect on CYP enzyme activities by using P450-Glo (TM) screening systems (Promega Corporation, Madison, WI). These systems provide a luminescent method containing proluciferin substrates and are converted to luciferin products by CYP isozymes. The luciferin products formed are detected with a luciferin detection reagent, and the amount of light produced is proportional to CYP activity. P450-Glo (TM) CYP2D6 screening system (Catalog. No. V9890) was used to detect the compounds that interfere in CYP2D6 activity.
Tox21 Assay Protocol Summary: Two ul of enzyme-substrate mix was dispensed into medium binding white/solid 1536-well plates (Greiner Bio-One North America Inc., Monroe, NC) using a BioRaptr Flying Reagent Dispenser (FRD, Beckman Coulter, Brea, CA). […] The assay plates were incubated at room temperature for 10 min. Then 2 ul of NADPH regeneration solution was added to each well of the assay plates using an FRD and incubated at room temperature for 1 h. The reaction was stopped by adding 4 ul of detection reagent using an FRD and after 20 min incubation at room temperature the luminescence signal was measured using a ViewLux plate reader (Perkin Elmer, Shelton, CT). Data were expressed as relative luminescence units.
Potency is the fitted concentration of half-maximal effect.

Chain of Cytochrome P450 2D6 (Homo sapiens) (P10635 whole entry, looked up): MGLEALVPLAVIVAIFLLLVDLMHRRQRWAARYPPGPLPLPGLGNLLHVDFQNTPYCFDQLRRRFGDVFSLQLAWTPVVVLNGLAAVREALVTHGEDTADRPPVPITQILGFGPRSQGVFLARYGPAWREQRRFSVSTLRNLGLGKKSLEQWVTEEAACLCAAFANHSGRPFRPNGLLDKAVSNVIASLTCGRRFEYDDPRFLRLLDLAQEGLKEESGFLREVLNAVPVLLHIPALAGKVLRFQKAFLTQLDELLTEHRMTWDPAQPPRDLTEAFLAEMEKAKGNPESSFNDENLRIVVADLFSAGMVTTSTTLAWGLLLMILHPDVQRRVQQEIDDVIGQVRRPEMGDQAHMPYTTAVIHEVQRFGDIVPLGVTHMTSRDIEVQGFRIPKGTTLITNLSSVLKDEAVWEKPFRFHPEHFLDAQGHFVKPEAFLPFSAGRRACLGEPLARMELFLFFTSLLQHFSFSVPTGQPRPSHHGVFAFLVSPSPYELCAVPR

| SMILES | Potency |
| --- | --- |
| Oc1cc(Cl)c(Cl)cc1Cl | inactive |
| C=CC(=O)OCCO | inactive |
| Nc1c(Cl)cc([N+](=O)[O-])cc1Cl | 35.8 µM (active) and inactive |
| CCOc1cc(C=O)ccc1O | inactive |
| CC(O)CCO (stereo not given) | 32 µM (active) and inactive |
| O=S(=O)(Oc1ccc(Cl)cc1)c1ccc(Cl)cc1 | 16.1 µM (active) and 28.3 µM (active) |
| CCCCNC(=O)n1c(NC(=O)OC)nc2ccccc21 | inactive |
| O=C(O)C(F)(F)C(F)(F)C(F)(F)C(F)(F)C(F)(F)C(F)(F)C(F)(F)F | inactive |
| C=CCc1ccc2c(c1)OCO2 | inactive |
| CCCCCCOC(=O)c1ccccc1C(=O)OCCCCCC | inactive |
| CCC(CC)Nc1c([N+](=O)[O-])cc(C)c(C)c1[N+](=O)[O-] | inactive |
| NNC(N)=S | inactive |
| CCCCC(CC)COC(=O)c1ccc(C(=O)OCC(CC)CCCC)c(C(=O)OCC(CC)CCCC)c1 (stereo not given) | inactive |
| c1ccc(-c2cccc(-c3ccccc3)c2)cc1 | inactive |
| O=C(Nc1ccc(Br)cc1)c1cc(Br)cc(Br)c1O | 79.6 µM (active) and inactive |
| N#Cc1cc(Br)c(O)c(Br)c1 | inactive |
| Oc1cc(Cl)ccc1Oc1ccc(Cl)cc1Cl | inactive |
| Nc1ccc(-c2ccc(N)c(N)c2)cc1N | 28.2 µM (active) |
| COP(=S)(OC)Oc1cc(Cl)c(Cl)cc1Cl | inactive |
| CC(C)NC(C)C | inactive |

| SMILES | Potency |
| --- | --- |
| Oc1cc(Cl)ccc1Cl | inactive |
| CC(C)=CC1C(C(=O)OCc2coc(Cc3ccccc3)c2)C1(C)C (stereo not given) | inactive |
| CCC(C)(C)c1ccc(O)cc1 | inactive |
| CC(C)Oc1cc(-n2nc(C(C)(C)C)oc2=O)c(Cl)cc1Cl | inactive |
| CCC(C)(c1ccc(O)cc1)c1ccc(O)cc1 | inactive |
| CN(C)c1ccc(C(=O)c2ccc(N(C)C)cc2)cc1 | inactive and 35.6 µM (active) |
| C#CCOS(=O)OC1CCCCC1Oc1ccc(C(C)(C)C)cc1 (stereo not given) | 22.5 µM (active) and 22.4 µM (active) |
| Cc1ccc2c(c1N)C(=O)c1ccccc1C2=O | 702 nM (active) and 5.64 µM (active) |
| O=P(O)(O)CCCl | inactive |
| Cc1c(COC(=O)[C@@H]2[C@H](/C=C(\Cl)C(F)(F)F)C2(C)C)cccc1-c1ccccc1 | inactive |
| CCCCN(CC)c1c([N+](=O)[O-])cc(C(F)(F)F)cc1[N+](=O)[O-] | inactive |
| O=C(O)CC[N+](=O)[O-] | inactive |
| CC(C)(C)c1ccccc1O | inactive |
| CN(C)C(=O)Nc1ccc(Cl)cc1 | 9.86 µM (active) |
| CCCCCCCCOC(=O)c1ccccc1C(=O)OCCCCCCCC | inactive |
| COc1ccc(C=O)cc1 | inactive |
| C=CCc1ccc(OC)cc1 | 5.47 µM (active) and inactive |
| CCCCCCCCCCCOC(=O)c1ccccc1C(=O)OCCCCCCCCCCC | inactive |
| CCC(=O)O[C@H]1CC[C@H]2[C@@H]3CCC4=CC(=O)CC[C@]4(C)[C@H]3CC[C@]12C | inactive |
| CC(C)c1ccc(CO)cc1 | inactive |
